# In article PMC9911399, “Two distinct binding modes provide the RNA-binding protein RbFox with extraordinary sequence specificity”:
# Changes are numbered by the printed parent chain; changes in the protein carry UniProt numbers. In all, about 16,000 sequences were measured (“ka relative to ugcaugu”: median about 0.096, highest 2% from about 0.35 on). The sample holds the highest values, similar sequences and a random draw of the others, so the mix is not that of the screen.
# T1: RBFOX1 RRM RbFoxmut (Fox-RRM*) (Homo sapiens, UniProt Q9NWB1 109-208, R118D;E147R;N151S;E152T)
# T1 sequence: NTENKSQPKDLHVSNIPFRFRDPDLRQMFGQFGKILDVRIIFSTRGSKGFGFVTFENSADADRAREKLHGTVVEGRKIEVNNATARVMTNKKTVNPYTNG
# B1: AUUUAGC (DNA:RNA)
# RNA: GGGAGACCGGAAUUCAGAUUGUCCAUUUAGCUUAAAUCCCGUCGUAGCCACCA
# DNA 1: CAATCTGAATTCCGGTCTCCC
# DNA 2: TGGTGGCTACGACGGGATT
# B2: CCCGUAG (DNA:RNA)
# RNA: GGGAGACCGGAAUUCAGAUUGUCCCCCGUAGUUAAAUCCCGUCGUAGCCACCA
# DNA 1: CAATCTGAATTCCGGTCTCCC
# DNA 2: TGGTGGCTACGACGGGATT
# B3: CCUGGAG (DNA:RNA)
# RNA: B2 RNA with C27U, U29G
# DNA 1: CAATCTGAATTCCGGTCTCCC
# DNA 2: TGGTGGCTACGACGGGATT
# B4: GCAGUAG (DNA:RNA)
# RNA: B2 RNA with C25G, C27A
# DNA 1: CAATCTGAATTCCGGTCTCCC
# DNA 2: TGGTGGCTACGACGGGATT
# B5: CAGGUCU (DNA:RNA)
# RNA: B2 RNA with C26A, C27G, A30C, G31U
# DNA 1: CAATCTGAATTCCGGTCTCCC
# DNA 2: TGGTGGCTACGACGGGATT
# B6: CAUUAAC (DNA:RNA)
# RNA: B1 RNA with A25C, U26A, G30A
# DNA 1: CAATCTGAATTCCGGTCTCCC
# DNA 2: TGGTGGCTACGACGGGATT
# B7: UGCUGCA (DNA:RNA)
# RNA: B1 RNA with A25U, U26G, U27C, A29G, G30C, C31A
# DNA 1: CAATCTGAATTCCGGTCTCCC
# DNA 2: TGGTGGCTACGACGGGATT
# B8: UGCAUGC (DNA:RNA)
# RNA: B1 RNA with A25U, U26G, U27C, U28A, A29U
# DNA 1: CAATCTGAATTCCGGTCTCCC
# DNA 2: TGGTGGCTACGACGGGATT
# B9: UUCAUGC (DNA:RNA)
# RNA: B1 RNA with A25U, U27C, U28A, A29U
# DNA 1: CAATCTGAATTCCGGTCTCCC
# DNA 2: TGGTGGCTACGACGGGATT
# B10: UGCAUCC (DNA:RNA)
# RNA: B2 RNA with C25U, C26G, G28A, A30C, G31C
# DNA 1: CAATCTGAATTCCGGTCTCCC
# DNA 2: TGGTGGCTACGACGGGATT
# B11: GUCCUGC (DNA:RNA)
# RNA: B1 RNA with A25G, U27C, U28C, A29U
# DNA 1: CAATCTGAATTCCGGTCTCCC
# DNA 2: TGGTGGCTACGACGGGATT
# B12: UGCAUCG (DNA:RNA)
# RNA: B2 RNA with C25U, C26G, G28A, A30C
# DNA 1: CAATCTGAATTCCGGTCTCCC
# DNA 2: TGGTGGCTACGACGGGATT
# B13: UGCAUAC (DNA:RNA)
# RNA: B2 RNA with C25U, C26G, G28A, G31C
# DNA 1: CAATCTGAATTCCGGTCTCCC
# DNA 2: TGGTGGCTACGACGGGATT
# B14: UGCGUCC (DNA:RNA)
# RNA: B2 RNA with C25U, C26G, A30C, G31C
# DNA 1: CAATCTGAATTCCGGTCTCCC
# DNA 2: TGGTGGCTACGACGGGATT
# B15: UGCACCC (DNA:RNA)
# RNA: B1 RNA with A25U, U26G, U27C, U28A, A29C, G30C
# DNA 1: CAATCTGAATTCCGGTCTCCC
# DNA 2: TGGTGGCTACGACGGGATT
# B16: UGCAUAG (DNA:RNA)
# RNA: B2 RNA with C25U, C26G, G28A
# DNA 1: CAATCTGAATTCCGGTCTCCC
# DNA 2: TGGTGGCTACGACGGGATT
# B17: UGCAUUG (DNA:RNA)
# RNA: B2 RNA with C25U, C26G, G28A, A30U
# DNA 1: CAATCTGAATTCCGGTCTCCC
# DNA 2: TGGTGGCTACGACGGGATT
# B18: UGCAUUC (DNA:RNA)
# RNA: B2 RNA with C25U, C26G, G28A, A30U, G31C
# DNA 1: CAATCTGAATTCCGGTCTCCC
# DNA 2: TGGTGGCTACGACGGGATT
# B19: AACCCAG (DNA:RNA)
# RNA: B2 RNA with C25A, C26A, G28C, U29C
# DNA 1: CAATCTGAATTCCGGTCTCCC
# DNA 2: TGGTGGCTACGACGGGATT
# B20: CCAAUCA (DNA:RNA)
# RNA: B2 RNA with C27A, G28A, A30C, G31A
# DNA 1: CAATCTGAATTCCGGTCTCCC
# DNA 2: TGGTGGCTACGACGGGATT
# Target: T1, RBFOX1 RRM RbFoxmut (Fox-RRM*)
# Experiment: EMSA; HiTS-Eq, 1 nM pool, 10 min; buffer printed only for the single-RNA assays: 10 mM Tris pH 7.5, 150 mM NaCl, 3.4 mM EDTA, 0.001% NP-40, 30 C
# Conditions: tags: His6 N-terminal (pET28a); label: 5' 32P
# Summary of the method: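 Purified RbFox RRM (wild type or mutant) was equilibrated for 10 min in 50 µL with 1 nM of a 5′-radiolabelled pool of RNA with 7 randomized nucleotides, its flanks annealed to DNA oligonucleotides, across increasing protein concentrations. Free RNA was separated by 8% native PAGE, excised, reverse-transcribed, PCR-barcoded and sequenced on an Illumina HiSeq 2500. Relative association constants came from read-count changes of each variant against the control reaction, normalised to the cognate motif.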
row,Binder,binding signal
1,B1,0.134 KA relative to UGCAUGU
2,B2,0.101 KA relative to UGCAUGU
3,B3,0.113 KA relative to UGCAUGU
4,B4,0.122 KA relative to UGCAUGU
5,B5,0.0783 KA relative to UGCAUGU
6,B6,0.113 KA relative to UGCAUGU
7,B7,0.251 KA relative to UGCAUGU
8,B8,1.29 KA relative to UGCAUGU
9,B9,0.13 KA relative to UGCAUGU
10,B10,0.421 KA relative to UGCAUGU
11,B11,0.104 KA relative to UGCAUGU
12,B12,0.922 KA relative to UGCAUGU
13,B13,0.161 KA relative to UGCAUGU
14,B14,0.091 KA relative to UGCAUGU
15,B15,0.127 KA relative to UGCAUGU
16,B16,0.146 KA relative to UGCAUGU
17,B17,0.494 KA relative to UGCAUGU
18,B18,0.13 KA relative to UGCAUGU
19,B19,0.0936 KA relative to UGCAUGU
20,B20,0.0737 KA relative to UGCAUGU
